T_cruzi_growth-1: inhibitors of T. cruzi proliferation | T. cruzi beta-gal in NIH3T3, GalScreen luminescence, 90 h | 77,000 compounds, 5.9% hits | inhibition, % at 8.34 µM;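 active = mean inhibition above about 93%, with at least 55% of replicates each passing it, limit read from the data, passing the limit was not always enough; inconclusive = only one of those two conditions holds; inactive = neither condition holds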
C_diff_growth: blocks growth of Clostridium difficile; Clostridium difficile clinical isolate growth, OD600, 24 h; stronger effect = lower value; growth activity, negative = inhibition, % at 16 µg/mL (by protocol); 86,000 compounds, 0.25% hits;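 active = mean growth activity at or below -80% and every replicate also at or below -80%; inconclusive = mean at or below -80% but some replicate above -80%; inactive = mean growth activity above -80%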;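 also: 0% = DMSO wells and -100% = levofloxacin 16 µg/mL wells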
Pf_Dd2_inh: P. falciparum Dd2 growth inhibition; SYBR Green, 72 h; stronger effect = lower value; activity change, % at 10 µM; 94,000 compounds, 2.3% hits; in the data active = activity change below about -80%; inconclusive = no clear call, values can overlap the other calls
T_cruzi_growth-2: Trypanosoma cruzi proliferation inhibition; shares compounds with T_cruzi_growth-1; T. cruzi beta-gal in NIH3T3, GalScreen luminescence, 90 h; inhibition, % at 8.35 µM; 5,600 compounds, 72% hits; AID 651739;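 active = mean replicate inhibition above about 95% and at least 55% of replicates individually reaching it, limit read from the data; inconclusive = only one of the two criteria is met; inactive = neither criterion is met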
T_cruzi_growth-3: Trypanosoma cruzi proliferation inhibition | T. cruzi beta-gal in NIH3T3, GalScreen luminescence, 90 h | inhibition, % at 2.09 µM | shares compounds with T_cruzi_growth-1 | AID 651740 | 5,600 compounds, 21% hits;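 active = mean inhibition above about 95%, with at least 55% of replicates also reaching it, limit read from the data; inconclusive = meets just one of the two conditions; inactive = meets neither condition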;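 also: plate controls were neutral control median for no effect and positive control median for full effect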
NIH3T3_tox: kills mouse NIH/3T3 fibroblasts | shares compounds with T_cruzi_growth-1 | NIH/3T3 viability, CellTiter-Glo ATP luminescence, 90 h | cytotoxicity (signal decrease), % at 8.35 µM | 5,600 compounds, 14% hits;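 active = mean signal decrease across replicates above about 35% based on untreated-well scatter, with enough replicates individually passing, limit read from the data; inconclusive = no rule stated though some were filed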;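 also: 0% = median of neutral control wells and 100% = median of positive control wells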
3T3_cytotox_2: kills mouse NIH/3T3 fibroblasts | inhibition, % at 24.9 µM | shares compounds with T_cruzi_growth-1 | NIH/3T3 viability, CellTiter-Glo ATP luminescence, 90 h | 5,600 compounds, 56% hits;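 active = mean loss of cell viability signal at or above a set limit, and enough replicates individually reaching it; inconclusive = meets only the mean limit or only the replicate share; inactive = meets neither condition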;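 also: 0% = median of neutral control wells and 100% = median of positive control wells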
* hit, by the source's call; u = inconclusive; x = no result shown. This is a sample that favours compounds with a hit; in the whole collection about 6.8% have one here.

SMILES T_cruzi_growth-1 C_diff_growth Pf_Dd2_inh T_cruzi_growth-2 T_cruzi_growth-3 NIH3T3_tox 3T3_cytotox_2
CO[C@H]1CN(C)C(=O)c2cc(NC(=O)C3CCOCC3)ccc2OC[C@H](C)N(C(=O)c2ccccc2)C[C@H]1C 12 x x x x x x
C/C=C/c1ccc2c(c1)O[C@@H](CN(C)C(=O)c1ccccc1F)[C@@H](C)CN([C@@H](C)CO)S2(=O)=O -21 4 -29 x x x x
CO[C@@H]1CN(C)C(=O)c2cc(NC(=O)C3CC3)ccc2OC[C@H](C)N(C(=O)Cc2ccccn2)C[C@H]1C -26 0 15 x x x x
CC(C)C#Cc1ccc2c(c1)O[C@@H](CN(C)Cc1ccccc1)[C@@H](C)CN([C@H](C)CO)S2(=O)=O 111* 16 -39 107* 79 2 104*
CNC[C@@H]1Oc2cc(C#Cc3ccc(OC)cc3)ccc2S(=O)(=O)N([C@H](C)CO)C[C@H]1C 103* 0 -56 107* 81 15 105*
COc1cccc(NC(=O)N[C@@H]2C=C[C@@H](CC(=O)N3CCCCC3)O[C@@H]2CO)c1 x -2 -1 x x x x
O=S(=O)(c1ccccc1F)N1CCCCN2[C@H](C1)[C@H](c1ccc(-c3cccnc3)cc1)[C@@H]2CO 100* -4 24 98* 19 16 12
C[C@@H]1CCCCO[C@@H](CN(C)C(=O)Nc2ccccc2)[C@H](C)CN([C@@H](C)CO)C(=O)c2cc(NC(=O)Cc3ccccc3)ccc2O1 -28 x -26 x x x x
COc1ccc(S(=O)(=O)Nc2ccc3c(c2)C(=O)N([C@H](C)CO)C[C@H](C)[C@H](CN(C)S(=O)(=O)c2ccc(Cl)cc2)OCCCC[C@H](C)O3)cc1 u -4 -56 103* 107* -12 24
CO[C@H]1CN(C)C(=O)c2cc(NC(=O)Nc3ccccc3F)ccc2OC[C@@H](C)N(C(C)=O)C[C@@H]1C -12 -2 -11 x x x x
CCC(=O)NC[C@H]1[C@@H](c2ccc(C3=CCCC3)cc2)[C@@H](CO)N1C(C)=O 77 -6 1 x x x x
CC(C)C#Cc1ccc2c(c1)O[C@@H](CN(C)Cc1ccccc1)[C@H](C)CN([C@@H](C)CO)S2(=O)=O 88 12 -52 x x x x
C[C@@H]1CN([C@H](C)CO)S(=O)(=O)c2ccc(-c3ccncc3)cc2O[C@H]1CN(C)C 24 -3 25 x x x x
Cc1ccc(S(=O)(=O)N(C)C[C@@H]2OCCCC[C@@H](C)Oc3ccc(NS(=O)(=O)c4ccc(F)cc4)cc3C(=O)N([C@@H](C)CO)C[C@@H]2C)cc1 102* 9 -76 105* 90 -27 12
CN1c2ccc(-c3ccccc3)cc2[C@H]2[C@H](CCN2C(=O)Cc2cccnc2)[C@H]1CO u -3 6 99* 76 -11 -7
COc1ccc(CN(C)C[C@H]2OCCCC[C@H](C)Oc3ccc(NS(=O)(=O)c4ccccc4)cc3C(=O)N([C@H](C)CO)C[C@H]2C)cc1 102* -2 -36 108* 43 9 u
C[C@H](CO)N1C[C@H](C)[C@@H](CN(C)C(=O)C2CCC2)Oc2ncc(/C=C/c3ccccc3)cc2C1=O 59 -5 -64 x x x x
Cc1noc(C)c1NC(=O)NCC[C@@H]1CC[C@H](NC(=O)Cc2cccnc2)[C@H](CO)O1 -66 4 11 x x x x
COc1cccc(S(=O)(=O)Nc2ccc3c(c2)C(=O)N(C)C[C@H](OC)[C@@H](C)CN[C@H](C)CO3)c1 11 x 13 x x x x
CCCC#Cc1ccc([C@H]2[C@@H](CO)N3C(=O)CN(C(=O)NC4CCCC4)C[C@@H]23)cc1 x 1 -8 x x x x
C[C@H](CO)N1C[C@H](C)[C@H](CN(C)C)Oc2cc(C#Cc3ccccn3)ccc2S1(=O)=O x 3 15 x x x x
CN(C)C(=O)[C@@H]1[C@@H](CO)[C@@H]2Cn3c(ccc(C4=CCCC4)c3=O)[C@H]1N2C(=O)c1ccccc1 27 1 1 x x x x
C[C@@H]1CCCCO[C@@H](CN(C)C(=O)C2CCCCC2)[C@@H](C)CN([C@@H](C)CO)C(=O)c2cc(NS(=O)(=O)c3cccs3)ccc2O1 110* 1 -42 46 10 -2 10
C[C@H](CO)N1C[C@H](C)[C@@H](CN(C)S(=O)(=O)c2cccs2)Oc2c(NC(=O)Nc3ccc(F)cc3)cccc2C1=O 8 2 15 x x x x
Cc1ccccc1-c1ccc([C@@H]2[C@@H](CO)N3CCCCN(C(=O)NC4CCCC4)C[C@H]23)cc1 95 23 9 x x x x
SMILES T_cruzi_growth-1 C_diff_growth Pf_Dd2_inh T_cruzi_growth-2 T_cruzi_growth-3 NIH3T3_tox 3T3_cytotox_2
C[C@@H]1CN([C@@H](C)CO)S(=O)(=O)c2ccc(C#CC(C)(C)O)cc2O[C@H]1CN(C)Cc1ccccc1 83 -11 -47 x x x x
Cc1ccc(S(=O)(=O)Nc2ccc3c(c2)C(=O)N([C@H](C)CO)C[C@H](C)[C@@H](CN(C)S(=O)(=O)c2cccs2)OCCCC[C@H](C)O3)cc1 x -7 x x x x x
C[C@H](CO)N1C[C@H](C)[C@@H](CN(C)S(=O)(=O)c2cn(C)cn2)Oc2cc(C#Cc3ccccc3)ccc2S1(=O)=O 105* 0 -65 106* 87 23 50*
C[C@H](CO)N1C[C@H](C)[C@@H](CN(C)Cc2ccc(C(F)(F)F)cc2)Oc2ccc(NS(C)(=O)=O)cc2CC1=O 118* 13 1 109* 103* -1 47*
Cc1ccc(S(=O)(=O)N(C)C[C@@H]2OCCCC[C@@H](C)Oc3ccc(NS(=O)(=O)c4cccs4)cc3C(=O)N([C@@H](C)CO)C[C@@H]2C)cc1 103* x -74 104* 70 12 -2
O=C(Nc1ccc(F)cc1)N1CCCCN2[C@H](CO)[C@@H](c3ccc(C#Cc4ccccc4)cc3)[C@@H]2C1 73 4 -30 x x x x
O=C(N[C@@H]1C=C[C@@H](CC(=O)N2CCOCC2)O[C@@H]1CO)c1cccc(F)c1 58 x -2 x x x x

Bioassay records: PubChem BioAssay, Broad Institute
